# FAS TE block: blocks the thioesterase domain of human fatty acid synthase. P49327. recombinant FAS-TE, OMFH fluorogenic substrate, fluorescence endpoint. inhibition, % at 15 µM. hit rate 0.67% among 360,000;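 active = compounds whose normalised, plate-corrected inhibition of enzyme fluorescence in the single-dose primary screen is 50% or more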;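 also: 0% = DMSO with enzyme and 100% = substrate without enzyme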
# GRIN3A LBD mod: modulates the human NR3A ligand-binding domain; Tm shift relative to glycine control, % at 25 µM; hit rate 2.5% among 340,000; NR3A LBD differential scanning fluorimetry, Tm shift; 0% = protein alone, 100% = glycine-bound protein; AID 1259313;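 active = melting temperature shift of at least 10% of the positive control shift, at one fixed dose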
# ADAM17 inh: inhibitors of human ADAM17; P78536; recombinant ADAM17, EDANS/DABCYL FRET peptide cleavage; inhibition, % at 6.95 µM; hit rate 0.83% among 370,000;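 active = inhibition above the mean of compounds lying between control limits plus 3 SD, set per campaign, cut at about 8.5% in these data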;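 also: 0% = DMSO-only wells as the low control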
# ADAM10 inh: inhibits human ADAM10 | O14672 | recombinant ADAM10, EDANS/DABCYL FRET peptide cleavage, 3 h | inhibition, % at 7 µM | hit rate 0.62% among 370,000;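 active = inhibition above a per-campaign cutoff equal to the mean of compounds falling between control-based bounds plus 3 SD, cut at about 20% in these data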;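 also: 0% = DMSO wells while the 100% control is not disclosed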
# proKLK7 act: activators of human kallikrein-7 zymogen. P49862. purified proKLK7, EDANS-DABCYL substrate fluorescence; 100% is mature enzyme control, 0% vehicle. activation, % at 7 µM. hit rate 0.9% among 370,000;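 active = activation above the mean of all tested compounds plus 3 SD, computed per campaign excluding outliers beyond control limits, cut at about 13% in these data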
# Target sequence (P49862 whole entry, looked up): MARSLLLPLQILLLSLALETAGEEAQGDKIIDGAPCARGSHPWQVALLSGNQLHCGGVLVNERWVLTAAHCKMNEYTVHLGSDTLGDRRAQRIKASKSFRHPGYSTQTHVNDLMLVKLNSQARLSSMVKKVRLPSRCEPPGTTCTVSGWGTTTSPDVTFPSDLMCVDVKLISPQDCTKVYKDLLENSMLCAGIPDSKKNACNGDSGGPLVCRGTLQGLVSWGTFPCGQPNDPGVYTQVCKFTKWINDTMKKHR
# Starred values were filed as active, the others as inactive; . = no result given. Sampled rows, rich in hits. Any-hit rate of the full collection: about 4.6%.
SMILES,FAS TE block,GRIN3A LBD mod,ADAM17 inh,ADAM10 inh,proKLK7 act
C[C@@H]1CCCN1c1cccc2c1S(=O)(=O)N1CC[C@H](C1)O2,.,.,-2,0,0
Nc1n[nH]c(N)c1N=Nc1ccc2c(c1)OCO2,-6,-2,3,12,-1
CCCCN1C(=O)Cc2c1nc(N)c1c(N)nc(N(CCC)CCC)c(C#N)c21,-8,-4,-12,-92,-1
C=CC(=O)NC1CCCCN(CC)C1=O (stereo unspecified),.,.,-7,-13,0
COC(=O)[C@]12C[C@H](CC(=O)N3CCOCC3)C(=O)N(Cc3ccc4c(c3)OCO4)C1=C[C@H](COCc1ccccc1)O[C@@H]2C,.,.,-4,-1,0
Cc1ccc(NC(=O)CN2C(=O)S/C(=C/c3ccc(-c4cc(C(=O)O)ccc4C)o3)C2=O)cc1C,3,4,-6,-16,0
COC(=O)c1ccc(C(=O)OC)c(NC(=O)COC(=O)CC2CC3CCC2C3)c1 (stereo unspecified),28,19*,-3,-13,0
Cc1ccc(CCN2CC(C(=O)NCc3ccc4c(c3)OCO4)CC2=O)cc1 (stereo unspecified),-5,0,-2,5,0
Cc1nc(Nc2ccc(Cl)cc2Cl)sc1C(=O)Nc1ccccc1,30,43*,1,-2,0
O=C(N/N=C/c1ccc2c(c1)OCO2)c1ccc(NC(=O)c2ccc(F)cc2)cc1,1,19*,-51,-71,-6
COc1ccc(NC(=O)COC(=O)CCCc2c[nH]c3ccccc23)cc1,0,21*,2,2,0
O=C(CSc1ccc(Cl)cc1)OCc1nnc(-c2ccccc2)o1,-1,19*,-3,-2,0
CCOC(=O)C(C)Sc1nc2c(c(=O)[nH]c(=O)n2C)n1C/C=C(/C)Cl (stereo unspecified),-2,11*,4,7,1
O=C(NCc1ccco1)/C(=C/c1ccccc1F)NC(=O)c1ccccc1,-5,14*,-3,2,0
COc1ccc(N=C(N)NC(=O)OCc2ccccc2)cc1,.,.,-1,-6,0
c1ccc(CSc2ccc(-c3cccs3)nn2)cc1,12,19*,0,4,-1
COC(=O)[C@]1(C)N[C@H](CN(C)C(=O)Nc2ccc(F)cc2)[C@@H]2C(=O)N(C)C(=O)[C@@H]21,-10,1,-3,-7,0
Cc1ccc(NC(=S)NNC(=O)CSc2nc3ccccc3c(=O)n2-c2ccc(C)cc2)cc1,8,1,5,6,0
O=C(CN1c2ccccc2Sc2ccccc21)N/N=C/c1ccc(Cl)cc1,44,11*,-1,2,0
CCCNC(=O)Nc1ccc2c(c1)C(=O)N(C)[C@H]1CC[C@@H](CC(=O)OC)O[C@H]1CO2,.,.,-7,-10,0
Nc1n[nH]c(C2CC2)c1N=Nc1ccc(Cl)c(Cl)c1,36,33*,3,7,0
CNC(=S)N(Cc1ccc(OC)cc1)C1CC(=O)N(c2ccc(OC)cc2)C1=O (stereo unspecified),34,18*,3,14,1
O=C(Nc1cccc(NC(=O)c2ccco2)c1)c1ccccc1,-1,-3,1,6,0
Brc1ccc(/C=N/Nc2ccccc2)cc1,30,20*,2,5,-1
COc1cc(/C=N/NC(=O)c2cccs2)ccc1OCc1ccccc1,8,19*,-5,-4,1
SMILES,FAS TE block,GRIN3A LBD mod,ADAM17 inh,ADAM10 inh,proKLK7 act
CCn1ncc2c(=O)c(C(=O)c3ccccc3)c[nH]c21,.,.,-2,-4,0
COc1ccc([N+](=O)[O-])cc1NC(=O)CSc1nc(C)cc(C)n1,18,2,5,5,-1
CC1CCc2c(sc(NC(=O)COC(=O)c3ccc(NC(=O)CC#N)cc3)c2C#N)C1 (stereo unspecified),9,26*,-5,-3,-1
Cc1noc(C)c1C(=O)Nc1nc(-c2ccccc2Cl)cs1,5,-6,-2,-7,0
COc1cc(C(=O)Nc2ccc(-c3nc4cc(C)ccc4o3)c(O)c2)cc(OC)c1OC,36,35*,-9,-17,-1
COc1ccc(/C=C2/CN(Cc3ccc(OC)cc3OC)C3=N[C@H](c4ccccc4)CC(=O)N32)cc1,.,.,2,-4,-2
COc1ccc(Nc2nc(-c3ccccc3)nc3ccccc23)cc1,37,34*,1,-7,2
CCOC(=O)CC[C@@]1(C(=O)OCC)C[C@@H](CC(=O)N2CCCC2)C(=O)N2CCCC=C21,.,.,4,-2,0
COc1ccc(S(=O)(=O)n2[nH]c(=O)c(CCO)c2C)c([N+](=O)[O-])c1,-1,16*,-3,0,1
CCC(=O)c1ccc(OCC(=O)OCC(=O)c2cc(C)n(C)c2C)cc1,3,13*,0,-4,0
COc1ccc(NS(=O)(=O)c2cc([N+](=O)[O-])ccc2N/N=C\c2c(C)[nH]c3ccccc23)cc1,-6,28*,-1,-3,0
O=[N+]([O-])c1ccc2nc(COCc3nc4ccccc4[nH]3)[nH]c2c1,.,.,1,4,.
COC(=O)[C@]1(C)N[C@H](CN(C)C(=O)Nc2ccccc2)[C@@H]2C(=O)N(C)C(=O)[C@@H]21,-15,13*,-3,-2,0
CCc1cccc(-n2c(C)cc(O)cc2=O)c1,.,.,0,2,0
COc1ccc(NC(=O)COC(=O)CCCOc2ccc(Cl)cc2Cl)cc1Cl,24,31*,6,15,0
COc1cc(NC(=O)c2cccc(Cl)c2)ccc1NC(=O)c1cccs1,28,30*,0,-1,0
COc1ccc(/C=N/NC(=O)c2ccc(NC(=O)c3ccccc3Br)cc2)cc1,-6,27*,2,3,0
COC(=O)[C@H](C)N(Cc1cn(Cc2ccccc2)nn1)S(=O)(=O)c1ccccc1Br,.,.,4,9,1
CC(Nc1cccc2ccccc12)C(=O)N/N=C/c1ccc([N+](=O)[O-])cc1 (stereo unspecified),31,22*,-3,-11,-3
Cc1csc(NC(=O)c2sc3nc(-c4cccs4)ccc3c2N)n1,.,28*,.,.,.
Cc1cccc(C)c1NC(=O)CN(C)C(=O)Cc1cccc(C(F)(F)F)c1,-2,12*,-1,3,0
O=C(Nc1ccc(NC(=O)c2cccs2)cc1)c1ccc2c(c1)OCCO2,1,29*,-8,-5,1
CC1COCC(C)N1S(=O)(=O)c1ccc2c(c1)CCN2C(=O)C1CCC1 (stereo unspecified),.,.,-2,-5,1
O=C1NC(Cc2ccccc2)c2nc3ccc(F)cc3c(=O)n2-c2ccccc21 (stereo unspecified),.,.,-1,9,0
COc1ccc(C2(c3ccc(OC)cc3)NC(=O)N(CC(=O)Nc3ccc(C(=O)N(C)C)cc3)C2=O)cc1,1,-1,-1,2,1
Nn1c(SCC(=O)NC2CCCCC2)nnc1-c1cc(-c2ccc(Cl)cc2)n[nH]1,.,.,-1,-2,0
